Screening data: PubChem BioAssay, National Center for Advancing Translational Sciences (NCATS)
GLP1R ag: qHTS of GLP-1 Receptor Agonists; HEK293 GLP-1R CRE-luciferase, luminescence, 4-6 h; cells express a hypersensitive GLP-1R form; Potency, µM (series often up to 45.6 µM), usual class: activators; hit rate 0.007% among 380,000
GLP-1R inv ag: qHTS of GLP-1 Receptor Inverse Agonists (Inhibition Mode); Glucagon-like peptide 1 receptor (Homo sapiens), P43220; HEK293 GLP-1R CRE-luciferase, luminescence, 24 h; GLP-1R form is constitutively active; Potency, µM (titrated, usually from 38.3 µM), actives largely listed as inhibitors; hit rate 1.6% among 410,000; note: nearly all actives have a fitted effect of over 55% in size
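Readout was luciferase luminescence, measured 12 min after detection reagent at room temperature. Beforehand, GLP-1R reporter HEK293 cells had sat 12 h, then received compounds for 24 hr at 37 deg C.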
HEK293 tox: qHTS of GLP-1 Receptor Inverse Agonists: Cytotox Screen; hit rate 0.13% among 410,000; HEK293 cAMP-luciferase reporter cells, luminescence, 24 h; Potency, µM (series often up to 38.3 µM), hits mostly inhibitors;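 note: loss of luciferase light is scored as toxicity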
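To flag toxic compounds, the library was rerun on cells for 24 hr at 37 deg C and 5% CO2. Viability-linked luminescence was captured 12 min after adding luciferase detection reagent.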
KCNH2 3.1 block: qHTS for Inhibitors of KCHN2 3.1: Mutant qHTS; activity change, % (tested at about 1.8 µM); AID 720553, 2013; U2OS KCNH2 3.1, thallium flux FluxOr; stronger effect = lower value; Potassium voltage-gated channel subfamily H member 2, brain isoform KCNH2 3.1 (human); hit rate 0.95% among 340,000;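 active = maximum activity change below -70%; inconclusive = maximum activity change from -70% to -50%; inactive = maximum activity change above -50%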;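 note: thallium influx rate constant from kinetic fluorescence after stimulation buffer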
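FluxOr-based Tl+ influx in U2OS cells transduced with KCNH2 3.1 virus; rate constants normalized to DMSO controls.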
KCNH2 WT inh: qHTS for Inhibitors of KCHN2 3.1: Wildtype qHTS. AID 720551, 2013. hit rate 0.37% among 340,000. Voltage-gated inwardly rectifying potassium channel KCNH2 (Homo sapiens), Q12809. U2OS, BacMam KCNH2, thallium flux FluxOr; stronger effect = lower value. activity change, % at 1.84 µM;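 active = maximum activity change below -70%; inconclusive = maximum activity change between -70% and -50%; inactive = maximum activity change above -50%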
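U2OS cells transduced with wild-type KCNH2 virus are loaded with FluxOr dye for 45 min, and thallium flux is measured in kinetic reads before and after stimulation buffer. Rate constants are normalized to DMSO controls.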
GLS inh: qHTS for Inhibitors of Glutaminase (GLS); Glutaminase kidney isoform, mitochondrial (Homo sapiens), O94925; GLS enzymatic activity, qHTS titration; Potency, µM (highest dose often 45.5 µM), most hits filed as inhibitors; hit rate 0.21% among 410,000
Target sequence (O94925 whole entry, looked up, canonical isoform): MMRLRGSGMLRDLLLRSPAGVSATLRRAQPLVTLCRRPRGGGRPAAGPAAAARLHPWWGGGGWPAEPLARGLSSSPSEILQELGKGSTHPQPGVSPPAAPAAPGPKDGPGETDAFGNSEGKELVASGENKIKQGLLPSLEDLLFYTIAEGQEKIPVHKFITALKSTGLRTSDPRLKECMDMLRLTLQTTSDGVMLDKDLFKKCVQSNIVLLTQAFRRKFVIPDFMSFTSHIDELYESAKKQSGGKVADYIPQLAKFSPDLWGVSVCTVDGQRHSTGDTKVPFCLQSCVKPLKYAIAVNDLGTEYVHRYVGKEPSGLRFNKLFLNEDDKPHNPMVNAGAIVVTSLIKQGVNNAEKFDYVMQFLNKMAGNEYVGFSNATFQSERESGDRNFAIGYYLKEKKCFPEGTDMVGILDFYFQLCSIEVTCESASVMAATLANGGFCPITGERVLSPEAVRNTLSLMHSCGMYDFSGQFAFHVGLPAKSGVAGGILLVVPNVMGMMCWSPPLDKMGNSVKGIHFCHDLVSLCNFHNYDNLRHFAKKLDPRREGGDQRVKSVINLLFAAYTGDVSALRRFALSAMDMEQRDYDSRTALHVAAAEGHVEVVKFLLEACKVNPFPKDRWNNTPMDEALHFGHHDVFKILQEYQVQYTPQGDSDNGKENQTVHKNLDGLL
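Compounds were pin-transferred onto hKGA, after which L-glutamine (1 mM solution) and a detection mix of glutamate oxidase, HRP and Amplex Red were added. Initial and 30 min RT fluorescence reads were collected.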
Large screens that a line does not name were inactive. Rows were chosen to be rich in hits. Some 2.8% of all compounds tested hit in one or more screens of this group. Unless noted, calls come from the whole dose curve; as a rule, active = well fitted curve in the direction sought with a large enough effect; inconclusive = small, poorly fitted or top-dose-only effect, or another doubt; inactive = no such curve, though single readings can be large; an effect the other way counts as inactive or inconclusive.

O=C1Nc2ccc([N+](=O)[O-])cc2OC1CCN1CCN(c2ccccc2)CC1 (configuration not stated)	GLP-1R inv ag 11.2µM
CCCCN1C(=O)C(NC(=O)c2ccc(C(C)(C)C)cc2)(C(F)(F)F)C(C(=O)OC)=C1C (configuration not stated)	GLP-1R inv ag inconclusive (no result: GLP1R ag, KCNH2 3.1 block, KCNH2 WT inh)
Cc1cc(C)c2oc(-c3cc(NC(=O)Cc4ccccc4)ccc3Cl)nc2c1	none (no result: GLP1R ag, KCNH2 3.1 block, KCNH2 WT inh)
C[C@@H]1CN([C@H](C)CO)C(=O)CCCn2nncc2CO[C@@H]1CN(C)C(=O)c1ccc(N2CCN(C)CC2)cc1	none
S=C(NCCc1ccccc1)N1CCN(C(=S)NCCc2ccccc2)CC1	none
CCCCN(C)CCNC(=O)c1cc2c(-c3ccccc3F)nn(C)c2s1	GLP-1R inv ag 10µM
CCOc1ccc(CN2C(=O)c3ccccc3Sc3ccc(C(=O)NCCCN4CCOCC4)cc32)cc1	GLP-1R inv ag 13µM, HEK293 tox inconclusive
COc1ccc(-c2cc(C(=O)OCC(=O)c3c(N)n(C)c(=O)n(C)c3=O)c3ccccc3n2)cc1	none
CCCN(C)C[C@@H]1OCc2cnnn2CCCC(=O)N([C@H](C)CO)C[C@H]1C	none
CC1CCN(Cc2c(C(=O)N/N=C/c3ccc(OC(C)C)cc3)nnn2-c2nonc2N)CC1	GLP-1R inv ag inconclusive, KCNH2 3.1 block -112
O=C(NCCCN1CCCC1)Nc1ccccc1[N+](=O)[O-]	none
O=C(CSc1nnc2scc(-c3ccc(Cl)cc3)n12)Nc1ccccc1F	none (no result: GLP1R ag, KCNH2 3.1 block, KCNH2 WT inh)
Cc1cc(C(=O)CN2C(=O)c3ccccc3S2(=O)=O)c(C)n1-c1ccccc1	GLP-1R inv ag 1.4µM
CCCN1C(=O)c2ccccc2NC1c1ccc(Cl)cc1 (configuration not stated)	GLP-1R inv ag inconclusive
CCOC(=O)c1cn(CC(=O)Nc2ccc(CC)cc2)nn1	KCNH2 WT inh -208
Cc1ccc(OCC(=O)N2CCN(c3nnc(-c4ccccc4)c4ccccc34)CC2)cc1	HEK293 tox inconclusive, KCNH2 3.1 block -70.5
NC(=O)c1ccc(-n2nnnc2Oc2ccccc2)cc1	none
Cc1cccc(N(CC(=O)NC2CCCC2)C(=O)CCC(=O)Nc2ccccn2)c1	none
COc1ccc(NC(=O)c2oc3ccc(S(=O)(=O)N(C)C4CCCCC4)cc3c2C)cc1Cl	none (no result: GLP1R ag, KCNH2 3.1 block, KCNH2 WT inh)
CCc1ccc(NC(=O)c2sc3nc4n(c(=O)c3c2C)CCC4)cc1	KCNH2 3.1 block -90.6
CCOC(=O)/C(C#N)=C1/C=CN(Cc2ccccc2)C=N1	GLP-1R inv ag inconclusive, KCNH2 WT inh -248.8
O=C1CCN(CCc2ccccc2)CCN1[C@H](COc1ccccc1)Cc1ccccc1	GLP-1R inv ag 10µM, KCNH2 3.1 block -100, KCNH2 WT inh -257
O=C(NCCCCc1ccccc1)c1ccccc1Cl	GLP-1R inv ag 5.01µM
Cc1cc2c(cc1C)CSC(c1ccc3ccccc3c1O)SC2	none
O=C(CCCc1ccccc1)Nc1ccnn1C1CCN(Cc2ccc(Cl)cc2)CC1	GLP-1R inv ag inconclusive, KCNH2 3.1 block -103
Oc1ccccc1-c1nc2c3ccccc3c3ccccc3c2[nH]1	GLP-1R inv ag inconclusive
COc1cc(Cn2c3ccc(NC(=O)CCc4ccccc4)cc3c(=O)n2C)ccc1F	GLP-1R inv ag 2.2µM, HEK293 tox inconclusive (no result: KCNH2 3.1 block, KCNH2 WT inh)
COc1cccc(N2CCN(C(=O)CCc3c(C)nc4c(c3C)c(=O)n(C)c(=O)n4C)CC2)c1	none (no result: KCNH2 3.1 block, KCNH2 WT inh)
Cc1ccc(-c2cc(C(=O)Nc3c(C)n(C)n(-c4ccccc4)c3=O)no2)cc1	none
Cn1nnc2c(NCc3ccccc3)ncnc21	none (no result: GLP1R ag, KCNH2 3.1 block, KCNH2 WT inh)
